Measurements as given in PubChem BioAssay (Tox21).
Results filed as inconclusive are left out. Calls of active or inactive are those of the source. Unless noted, the call rests on the fitted dose curve; in most records, active means well fitted curve in the direction sought with a large enough effect in the repeat runs; inconclusive means weak or mixed curves; inactive means no such curve, though single readings can be large; an effect the other way counts as inactive or inconclusive.

Experiments:
[1] = qHTS assay to identify small molecule antagonists of the estrogen related receptor (ERR) signaling pathway - cell viability counter screen (AID 1224818);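 further: viability measured after 17.5 h of compound exposure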
Method in brief: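 ERR reporter cells plated 6 h at 37 C/5% CO2, then compounds in DMSO pin-transferred and incubated 17.5 h at 37 C. Viability read as CellTiter-Fluor fluorescence after 30 min at 37 C.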

[2] = qHTS assay to identify small molecule antagonists of the estrogen related receptor (ERR) signaling pathway (AID 1224819;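 further: luminescence from an ERR-driven luciferase reporter measured with One-Glo reagent; nearly all actives have a fitted effect of over 50% in size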)
Method in brief: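 ERR reporter cells were plated at 2,000 cells/well and left 6 h at 37 C/5% CO2 before pin-tool transfer of compounds in DMSO. After 18 h at 37 C, One-Glo was added and luminescence was read 30 min later at room temperature.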

[3] = qHTS assay to identify small molecule agonists of the estrogen related receptor (ERR) signaling pathway (AID 1224820)
Method in brief: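 Cells: ERR line from NTP, 2,000/well. Pre-incubation 6 h, 37 C/5% CO2. Compound (DMSO) pin transfer, 18 h 37 C. One-Glo, 30 min RT, luminescence.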

[4] = qHTS assay to identify small molecule agonists of the estrogen related receptor signaling pathway with the pleiotropic PPARgamma coactivator (PGC) (AID 1224823)
Method in brief: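 Steps: plate PGC/ERR cells at 2,000 cells/well; incubate 6 h, 37 C/5% CO2; pin-transfer compounds (DMSO); incubate 18 h, 37 C; add One-Glo; 30 min RT; read luminescence.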

[5] = qHTS assay to identify small molecule agonists of the estrogen related receptor (ERR) signaling pathway from Tox21 library (AID 1224849; calls by dose curve; further: nearly all actives have a fitted effect of over 15% in size); conditions: ERR reporter cell line, ONE-Glo luciferase, 18 h; at 92.4 µM (top of the series) unless noted
Method in brief: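 ERR reporter cell line (NTP) seeded, rested 6 h at 37 C/5% CO2, then pinned with Tox21 compounds in DMSO. After 18 h at 37 C, ONE-Glo luciferase luminescence was read following 30 min at room temperature.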

[6] = A CellTox Green Cytotoxicity Assay to monitor cytotoxicity in HepG2 cells - 8 hour (AID 1224890); further: nearly all actives have a fitted effect of over 45% in size
Method in brief: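 HepG2 cells were seeded together with the CellTox Green dye at 600 cells/well, left 5 h at 37 C/5% CO2, then given compounds in DMSO. Fluorescence from dye bound to dead-cell DNA was read repeatedly over 40 h of treatment at 37 C.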

[7] = qHTS assay to identify small molecule antagonists of the estrogen receptor alpha (ER-alpha) signaling pathway using the BG1 cell line in the presence of 0.1 nM 17-beta-estradiol - cell viability counter screen (AID 1259241); further: nearly all actives have a fitted effect of over 40% in size
Method in brief: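 CellTiter-Fluor read (30 min, 37C) on ER-alpha/ERE-luc VM7Luc4E2 cells; 22 hr compound treatment; agonist 0.1 nM E2 final; same-well multiplex.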

[8] = qHTS assay to identify small molecule HDAC inhibitors (AID 1259364); further: top concentration of the series differs between compounds; nearly all actives have a fitted effect of over 45% in size
Method in brief: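 Wild-type HCT-116 cells were plated overnight, exposed to compounds for 2 h at 37 °C, then given HDAC-Glo class I/II luminogenic reagent for 30 min at room temperature before luminescence was read.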

[9] = qHTS assay to identify small molecule HDAC inhibitors - cell viability counter screen (AID 1259365); further: nearly all actives have a fitted effect of over 50% in size
Method in brief: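 To flag cytotoxic hits, 1,500 wild-type HCT-116 cells per well, plated the day before, receive test compounds for 2hr at 37 C before CellTiter-Glo reagent and a luminescence read.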

[10] = qHTS assay to identify small molecule agonists of the sonic hedgehog signaling (Shh) pathway (AID 1259368; calls by dose curve; further: nearly all actives have a fitted effect of over 15% in size)
Method in brief: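 NIH/3T3-derived 3T3Gli1-Luc cells carrying a stably integrated Gli1 response element–firefly luciferase reporter were plated, left 4 hr at 37 C, then given compounds in DMSO for 24 hr. Luminescence was read 30 min after adding luciferase reagent.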

[11] = Caspase-3/7 induction in HepG2 cells by small molecules, qHTS assay (AID 1346978); further: nearly all actives have a fitted effect of over 15% in size
Method in brief: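 Wild-type HepG2 cells (2,000/well) were settled 5 h at 37 C, 5% CO2, then exposed to compounds in DMSO for 17 h. Caspase-3/7 activity was read by luminescence 30 min after adding Caspase-Glo 3/7 reagent at room temperature.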

[12] = Caspase-3/7 induction in CHO-K1 cells by small molecules, qHTS assay (AID 1346980); further: nearly all actives have a fitted effect of over 15% in size
Method in brief: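 Wild-type cells were seeded at 1,500 per well and settled 5 hr at 37 C, 5% CO2, then exposed to DMSO-dissolved compounds for 17 hr. Caspase-Glo 3/7 reagent was added, and luminescence was read after 30min at room temperature.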

[13] = target: Acetylcholinesterase (Homo sapiens) (UniProt P22303); assay: Acetylcholinesterase (AChE) small molecule antagonists: colormetric cell-based qHTS assay (AID 1347395; calls by dose curve; further: nearly all actives have a fitted effect of over 30% in size)
Method in brief: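 In this cell-based qHTS, attached SH-SY5Y cells were treated with test chemicals for 30 min, after which acetylthiocholine hydrolysis was followed by DTNB colour development over 90 min at 37 C.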

[14] = target: Acetylcholinesterase (Homo sapiens) (UniProt P22303); assay: Acetylcholinesterase (AChE) small molecule antagonists: enzyme-based qHTS assay (AID 1347397; calls by dose curve; further: nearly all actives have a fitted effect of over 55% in size); conditions: Potency: AChE enzyme activity inhibition; outcome: AChE enzyme activity inhibition
Method in brief: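 Human recombinant acetylcholinesterase; substrate acetylthiocholine; thiocholine quantified with DTNB (colorimetric). Compound preincubation 30 min RT; reaction 10 min RT.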

[15] = target: Acetylcholinesterase (Homo sapiens) (UniProt P22303); assay: Acetylcholinesterase (AChE) small molecule antagonists: fluorescence cell-based qHTS assay (AID 1347398; calls by dose curve; further: nearly all actives have a fitted effect of over 50% in size); conditions: Potency: AChE activity; outcome: AChE activity
Method in brief: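 Thiocholine generated from acetylthiocholine by SH-SY5Y cell AChE is detected with Thiolite Green (Ex/Em 490/520 nm) after 40 min at room temperature, following 30 min compound pretreatment at 37 C.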

[16] = target: Acetylcholinesterase (Homo sapiens) (UniProt P22303); assay: Acetylcholinesterase (AChE) small molecule antagonists: enzyme-based qHTS assay with human liver microsomes (AID 1347399; calls by dose curve; further: nearly all actives have a fitted effect of over 60% in size); conditions: Potency: qHTS inhibition; outcome: qHTS inhibition
Method in brief: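 Recombinant human AChE (50 mU/mL in the enzyme mix) and human liver microsomes (0.25 mg/mL final) were preincubated with compound and NADPH (0.25 mg/mL final) for 30 min at 37 C. Acetylthiocholine/DTNB was then added; thiocholine was read colorimetrically after 10 min at room temperature.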

[17] = target: Cytochrome P450 1A2 (Homo sapiens) (UniProt P05177); assay: Cytochrome P450 Family 1 Subfamily A Member 2 (CYP1A2) small molecule antagonists: luciferase reporter qHTS assay (AID 1671199); further: nearly all actives have a fitted effect of over 50% in size; further: potency means the concentration at half of the fitted maximal effect
Method in brief: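 Human CYP1A2 activity measured with a P450-Glo proluciferin substrate; compounds in DMSO preincubated 10 min at room temperature with enzyme-substrate mix, then NADPH regeneration system added for 1 h. Luciferin detection reagent, 20 min, luminescence read.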

[18] = A CellTox Green Cytotoxicity Assay to monitor cytotoxicity in HEK293 cells - 0 hour (AID 1224869); further: nearly all actives have a fitted effect of over 50% in size
Method in brief: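 HEK293 cells premixed with CellTox Green dye were seeded at 600 cells/well and left 5 h at 37 C/5% CO2 before pin transfer of 23 nL compound in DMSO. Fluorescence from dye bound to dead-cell DNA was read during 40 h treatment.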

[19] = tested on: estrogen-related receptor alpha (ERRalpha) with PGC-1alpha coactivator, human; assay: qHTS assay to identify small molecule antagonists of the estrogen related receptor signaling pathway with the pleiotropic PPARgamma coactivator (PGC) (AID 1224821; calls by dose curve)
Method in brief: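 Luminescent read-out (One-Glo, 30 min at room temperature) following 18 h treatment of PGC/ERR cells at 37 C with compounds delivered in DMSO. Cells had settled 6 h at 37 C/5% CO2 before dosing.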

[20] = qHTS assay to identify small molecule antagonists of the estrogen related receptor signaling pathway with the pleiotropic PPARgamma coactivator (PGC) cell viability counter screen (AID 1224822)
Method in brief: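 PGC/ERR cells were seeded at 2,000 cells/well, rested 6 h at 37 C/5% CO2, then given compounds in DMSO by pin tool and incubated 17.5 h at 37 C. Viability came from CellTiter-Fluor fluorescence after 30 min.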
On the % scale 0 is the no-effect control and ±100 the full control effect.

Sequence of Cytochrome P450 1A2 (Homo sapiens) (P05177 whole entry, looked up): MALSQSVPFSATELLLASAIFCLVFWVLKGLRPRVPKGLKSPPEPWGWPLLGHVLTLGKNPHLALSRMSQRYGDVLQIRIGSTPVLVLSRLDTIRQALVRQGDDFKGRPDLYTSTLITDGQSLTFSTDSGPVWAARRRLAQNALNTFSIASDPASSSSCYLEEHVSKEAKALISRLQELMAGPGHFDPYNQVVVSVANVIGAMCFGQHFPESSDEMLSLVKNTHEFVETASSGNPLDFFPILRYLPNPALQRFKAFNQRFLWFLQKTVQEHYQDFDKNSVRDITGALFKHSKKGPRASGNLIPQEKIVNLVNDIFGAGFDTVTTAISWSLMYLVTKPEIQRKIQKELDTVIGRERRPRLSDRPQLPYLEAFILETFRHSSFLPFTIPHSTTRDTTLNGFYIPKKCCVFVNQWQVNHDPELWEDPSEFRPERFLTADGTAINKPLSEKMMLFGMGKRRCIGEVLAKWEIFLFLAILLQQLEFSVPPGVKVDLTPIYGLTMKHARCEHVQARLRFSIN
Sequence of Acetylcholinesterase (Homo sapiens) (P22303 whole entry, looked up): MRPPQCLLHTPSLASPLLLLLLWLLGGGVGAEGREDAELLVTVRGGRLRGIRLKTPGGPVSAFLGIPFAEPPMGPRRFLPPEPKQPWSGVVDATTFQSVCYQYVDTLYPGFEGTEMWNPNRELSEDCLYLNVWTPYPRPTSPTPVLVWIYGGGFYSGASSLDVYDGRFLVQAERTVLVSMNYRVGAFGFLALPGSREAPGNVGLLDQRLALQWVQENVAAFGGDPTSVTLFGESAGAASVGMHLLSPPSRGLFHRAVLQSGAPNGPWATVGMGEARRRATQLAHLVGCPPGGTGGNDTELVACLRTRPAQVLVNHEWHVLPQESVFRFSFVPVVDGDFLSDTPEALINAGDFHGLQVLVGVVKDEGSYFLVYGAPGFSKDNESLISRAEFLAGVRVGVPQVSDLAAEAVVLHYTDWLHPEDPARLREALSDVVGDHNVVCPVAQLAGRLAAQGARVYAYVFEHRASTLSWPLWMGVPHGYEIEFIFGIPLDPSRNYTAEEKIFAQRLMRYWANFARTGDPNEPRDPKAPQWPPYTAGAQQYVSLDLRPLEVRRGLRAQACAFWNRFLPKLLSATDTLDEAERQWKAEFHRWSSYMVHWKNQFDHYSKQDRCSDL

O=[N+]([O-])c1c(Cl)c(Cl)cc(Cl)c1Cl
active: Potency [17] 4.8 µM
inactive: Potency [1] | Potency [2] | Potency [3] | Potency [4] | activity change, positive = activation [5] 0.621% | Potency [6] | Potency [7] | outcome [8] | outcome [9] | outcome [10] | Potency [11] | outcome [12] | Potency [13] | Potency [14] | Potency [15] | Potency [16]

CC1COC(Cn2cncn2)(c2ccc(Oc3ccc(Cl)cc3)cc2Cl)O1 (centres undefined)
active: Potency [17] 25.2 µM
inactive: activity change, positive = activation [5] -64.8% | Potency [18] | Potency [6] | Potency [7] | outcome [8] | outcome [9] | outcome [10] | Potency [11] | outcome [12] | Potency [13] | Potency [14] | Potency [15] | Potency [16]

Clc1ccccc1-c1ccccc1Cl
inactive: Potency [18] | Potency [6] | Potency [7] | outcome [8] | outcome [9] | outcome [10] | outcome [12] | Potency [17]

CCc1cccc(C)c1N
inactive: activity change, positive = activation [5] 10.2%

Nc1ccc(Cl)cc1Cl
inactive: activity change, positive = activation [5] -4.05%

NCc1cc(=O)[nH]o1
inactive: Potency [1] | Potency [2] | Potency [3] | Potency [19] | Potency [20] | Potency [4]

CC(=O)NCCc1c[nH]c2ccccc12
inactive: Potency [1] | Potency [2] | Potency [3] | Potency [20] | Potency [4]

C[C@@H]1O[C@H](C[N+](C)(C)C)C[C@H]1O
inactive: Potency [1] | Potency [2] | Potency [3] | Potency [19] | Potency [4]

CCCN1CCC[C@H](c2cccc(O)c2)C1
inactive: Potency [1] | Potency [2] | Potency [3] | Potency [19] | Potency [20] | Potency [4]

CC(C)(C)c1o[nH]c(=O)c1CC(N)C(=O)O (centres undefined)
inactive: Potency [1] | Potency [2] | Potency [3] | Potency [19] | Potency [4]

O=P(O)(O)C(Cl)(Cl)P(=O)(O)O
inactive: Potency [1] | Potency [2] | Potency [3] | Potency [19] | Potency [20] | Potency [4]

CCCN1CCc2cc(O)cc3c2[C@H]1Cc1ccc(O)c(O)c1-3
inactive: Potency [1] | Potency [2] | Potency [3] | Potency [19] | Potency [4]

c1ccc2sc(C3(N4CCCCC4)CCCCC3)cc2c1
inactive: Potency [1] | Potency [2] | Potency [3] | Potency [19] | Potency [4]

COc1ccc2c(c1)C13CCCCC1C(C2)N(C)CC3 (centres undefined)
inactive: Potency [1] | Potency [2] | Potency [3] | Potency [20] | Potency [4]

CCCCCN(C)CCC(O)(P(=O)(O)O)P(=O)(O)O
inactive: Potency [1] | Potency [2] | Potency [3] | Potency [19] | Potency [4]

COc1ccc2c(c1O)-c1cccc3c1[C@@H](C2)N(C)CC3
inactive: Potency [1] | Potency [2] | Potency [3] | Potency [19] | Potency [4]
